# Reference: PubChem BioAssay AID624417 (National Center for Advancing Translational Sciences (NCATS), 2012)
# In all, about 410,000 compounds went through this assay and about 6,400 (1.6%) were called active. Where a call stands in place of a potency, no number is given. Roughly 20% stayed inconclusive and do not appear here. This is one part of a sample in which actives are shown more often than they occur. Calls follow the shape of the dose curve; as a rule, active = well fitted inhibition curve with a large enough effect; inconclusive = small, poorly fitted or top-dose-only effect; inactive = no such curve, though single readings can be large or run the other way.
# Target: Glucagon-like peptide 1 receptor (Homo sapiens) (UniProt P43220)
# Experiment: qHTS of GLP-1 Receptor Inverse Agonists (Inhibition Mode); also: nearly all actives have a fitted effect of over 55% in size
# Settings: HEK293 GLP-1R CRE-luciferase, luminescence, 24 h, GLP-1R form is constitutively active; series mostly up to 38.3 µM
# Method in brief: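 Luminescence readout: a drop in cAMP-driven luciferase signal flags inverse agonism at a constitutively active GLP-1R stably expressed in HEK293. Compound exposure lasted 24 hr at 37 deg C, 5% CO2.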
# Potency is read from the fitted curve at half-maximal effect.
# Sequence of Glucagon-like peptide 1 receptor (Homo sapiens) (P43220 whole entry, looked up): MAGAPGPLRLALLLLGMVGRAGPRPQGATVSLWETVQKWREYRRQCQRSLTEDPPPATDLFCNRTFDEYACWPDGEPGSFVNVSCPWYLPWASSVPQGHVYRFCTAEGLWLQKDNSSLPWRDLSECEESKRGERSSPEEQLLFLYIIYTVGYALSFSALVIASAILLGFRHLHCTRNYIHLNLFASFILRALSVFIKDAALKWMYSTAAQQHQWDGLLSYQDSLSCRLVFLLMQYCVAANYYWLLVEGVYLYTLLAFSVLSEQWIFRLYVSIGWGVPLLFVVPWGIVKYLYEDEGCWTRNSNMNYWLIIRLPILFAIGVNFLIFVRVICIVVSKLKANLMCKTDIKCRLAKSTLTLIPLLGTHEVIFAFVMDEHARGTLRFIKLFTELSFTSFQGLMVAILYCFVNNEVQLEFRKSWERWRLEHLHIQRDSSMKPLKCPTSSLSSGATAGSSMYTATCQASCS
SMILES,Potency,"activity change, negative = inhibition"
CN(C)CCCN(C(=O)c1ccc(S(=O)(=O)N2CCCCCC2)cc1)c1nc2cc3c(cc2s1)OCCO3,11.2 µM (active),–
CCOC(=O)c1c(NC(=S)SC)sc(C(=O)N2CCc3ccccc3C2)c1C,inactive,–
Cc1ccc(-c2noc(CC(c3ccccc3)c3ccccc3)n2)cc1,5.62 µM (active),–
O=C(NCc1cccc(C(F)(F)F)c1)c1ccc2sc(COCCO)nc2c1,inactive,–
COc1ccc(N2CCN(CCNC(=O)c3nnc(Cc4c(F)cccc4Cl)o3)CC2)cc1,inactive,–
CCOc1ccc(NC(=O)CSc2c3c(nc4ccccc24)CCCC3)cc1,inactive,–
CCCS(=O)(=O)NC(=O)C1(C)CCCN(C(=O)c2cccs2)C1 (centres undefined),inactive,–
CCC(=O)N1CCCC1(C)C(=O)Nc1ccc2c(c1)CCN2C(C)=O (centres undefined),inactive,–
CC(=O)N1CCC(C(=O)OCc2ccc(Cl)cc2)(c2ccccc2)CC1,10 µM (active),–
O=C(NCc1ccccc1)C1=C[C@@H](C2CCCCC2)C[C@@H](OCc2ccc(CO)cc2)O1,10 µM (active),–
O=C(CSc1nc(Nc2ccccc2)nc(N2CCOCC2)n1)Nc1cc(Cl)ccc1O,5.62 µM (active),–
COc1ccccc1Cc1c(-c2ccc(Cl)cc2)nc2c3ccccc3ccn12,inactive,–
CCc1ccccc1NC(=O)NCCN1CCCCC1,inactive,–
CN(C)S(=O)(=O)c1cccc(NC(=O)Cc2ccsc2)c1,inactive,–
Cc1ccc(S(=O)(=O)N2C[C@@H](C)[C@]3(C2)[C@H](O)[C@H](OC(=O)NCc2ccccc2)C[C@H]2C(=O)N(c4ccccc4)C(=O)[C@H]23)cc1,inactive,–
C=CCOc1ccccc1CNn1c(C)n[nH]c1=S,inactive,–
Cc1ccc(S(=O)(=O)NC(=O)Nc2nc(-c3ccc(F)c(F)c3)cs2)cc1,inactive,–
CCOC(=O)C1(C)CCCN(C(=O)c2cccc(Cl)c2)C1 (centres undefined),inactive,–
CCCNC(=O)C1(C)CCN(C(=O)c2cc(F)ccc2C)C1 (centres undefined),inactive,–
CSc1ncnc2c1ncn2CCCNCC(C)c1ccccc1 (centres undefined),inactive,–

SMILES,Potency,"activity change, negative = inhibition"
CC1(C(=O)NS(=O)(=O)c2cccc(OC(F)F)c2)CCN1C(=O)C1CC1 (centres undefined),inactive,–
COc1cc(C=NC2CCCCC2)ccc1O,inactive,–
Cc1nc(C(F)(F)F)ccc1C(=O)N1CCC1(C)C(=O)NS(=O)(=O)c1ccc(F)cc1F (centres undefined),inactive,–
CCOc1ccc(Cl)cc1-c1cc(C(=O)NCc2cccs2)[nH]n1,inactive,–
CCc1ccccc1OCC(=O)Nc1ccc(C)c(S(=O)(=O)N2CCCCCC2)c1,8.91 µM (active),–
CC(OC(=O)c1cccc(S(=O)(=O)N2CCOCC2)c1)C(=O)NCC1CCCCC1 (centres undefined),inactive,–
COC(=O)c1ccc2nc(-c3ccc(F)cc3)c(Cc3ccc(C)cc3)n2c1,inactive,–
O=C(NCc1ccccn1)[C@@H]1CCCN1C(=O)[C@@H]1CCCN1C(=O)c1ccccc1,inactive,–
C[C@H]1CN(c2ccc(Br)cc2)C(=O)[C@@H]1CC(=O)Nc1ccc(Br)cc1,inactive,–
COc1ccc(-n2nnnc2-c2nc3ccccc3s2)cc1,inactive,–
N#Cc1cccc(NC(=O)c2cc(C3CCCCN3C(=O)CCc3ccccc3)on2)c1 (centres undefined),inactive,–
O=C1[C@H]2[C@@H](c3ccc(C(F)(F)F)cc3)N[C@]3(CCCN(Cc4ccc(Br)cc4)C3=O)[C@H]2C(=O)N1Cc1ccccc1,2.82 µM (active),–
Cc1ccccc1NC(=O)CSc1nc2ccc(Nc3nc(N4CCOCC4)nc(N4CCOCC4)n3)cc2s1,inactive,–
COCCNc1nc(Nc2ccccc2Cl)c2sc(-c3ccccc3)cc2n1,inactive,–
CCN(Cc1cc2cc(C)ccc2[nH]c1=O)S(=O)(=O)c1ccccc1,inactive,–
Cc1ccc(S(=O)(=O)N[C@H]2CCC[C@@H]2O)cc1,inactive,–
Cc1cccc(S(=O)(=O)N(C)C[C@@H]2OCc3cnnn3CCCC(=O)N([C@H](C)CO)C[C@@H]2C)c1,inactive,–
Cc1ccc(NC(=O)COC(=O)C2CC2)cc1S(=O)(=O)N1CCOCC1,inactive,–
O=C(c1cccs1)N1C[C@H](n2cc(C3CC3)nn2)[C@@H](O)C[C@@H]1c1ccccc1,inactive,–
O=C(C(=O)N1CCC(c2ccccc2)CC1)c1ccccc1,inactive,–

SMILES,Potency,"activity change, negative = inhibition"
O=C(CN1CCN(c2ccccc2)CC1)Nc1ccc(F)cc1,inactive,–
N#CCCC(C#N)(c1cccnc1)N1CCOCC1 (centres undefined),inactive,–
CCOc1ccc(-c2noc(CCC(=O)NC3CCCC3)n2)cc1OC,inactive,–
CN(C(=O)CC(NC(=O)c1ccccc1)(c1ccccc1)c1ccccc1)c1ccccc1,12.6 µM (active),–
CCC[C@@H]1C[C@@]1(CCC)[C@@H](NC(=O)c1ccccc1)c1ccc(C(=O)OC)cc1,5.01 µM (active),–
CC(C)N1C(=O)c2ccccc2NC(=O)C1C(=O)NCc1cccs1 (centres undefined),inactive,–
O=C1NC[C@H](CCCCN2C[C@H](Cc3ccc(O)cc3)N(CCc3ccccc3)C(=O)C2=O)N(CCc2ccccc2)C1=O,inactive,–
O=C(COC(=O)c1ccc(S(=O)(=O)N2CCCCCC2)cc1)Nc1ccccc1C(F)(F)F,inactive,–
OC[C@@H]1CN(Cc2ccncc2)C[C@H](n2cnc3c(N4CCN(c5ccccc5)CC4)ncnc32)O1,inactive,–
Cc1ccc(S(=O)(=O)NCCC(=O)Nc2ccc(C)c(Cl)c2)cc1C,7.08 µM (active),–
Cc1ccc(C)c(OCC(=O)NNC(=O)C2CCC2)c1,inactive,–
COCCNC(=O)C1(C)CCCN(Cc2cccc(F)c2)C1 (centres undefined),inactive,–
Cc1cc(C(=O)N/N=C\C(Br)=C\c2ccccc2)c(C)o1,–,5.04% [at 7.66 µM] (inactive)
COC(=O)[C@]12CCCCC=C1N(Cc1ccc3c(c1)OCO3)C(=O)[C@H](CC(=O)N1CCOCC1)C2,inactive,–
CC1=NN(C(=O)Cc2ccc(C)cc2)C(O)(c2cccnc2)C1 (centres undefined),inactive,–
Cc1ccc(C(=O)OCC(=O)NC2CCCCCCC2)cc1C,inactive,–
Cc1cc(C)cc(NC(=O)CSCc2cnn(-c3ccccc3)c2-n2cccc2)c1,inactive,–
CCCc1ccc(-c2csc(NC(=O)Cc3cccs3)n2)cc1,inactive,–
Cc1cn([C@H]2C[C@H](O)[C@@H](/C=C/C(=O)NCCCc3ccccc3)O2)c(=O)[nH]c1=O,inactive,–
